Shown are actives, neighbours in structure and some others; about 6.8% of the full set was active somewhere.
T cruzi growth-1 – inhibitors of T. cruzi proliferation; T. cruzi beta-gal in NIH3T3, GalScreen luminescence, 90 h; actives 5.9% (n = 77,000); inhibition, % at 8.34 µM;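 active means mean inhibition above about 93%, with at least 55% of replicates each passing it, limit read from the data, passing the limit was not always enough; inconclusive means only one of those two conditions holds; inactive means neither condition holds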
C diff growth – blocks growth of Clostridium difficile; actives 0.25% (n = 86,000); growth activity, negative = inhibition, % at 16 µg/mL (by protocol); Clostridium difficile clinical isolate growth, OD600, 24 h; stronger effect = lower value;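 active means mean growth activity at or below -80% and every replicate also at or below -80%; inconclusive means mean at or below -80% but some replicate above -80%; inactive means mean growth activity above -80%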;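 further: 0% = DMSO wells and -100% = levofloxacin 16 µg/mL wells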
Pf Dd2 inh – inhibitors of Plasmodium falciparum Dd2 growth; actives 2.3% (n = 94,000); activity change, % at 10 µM; P. falciparum Dd2 growth, SYBR Green, 72 h; stronger effect = lower value; in the data active means activity change below about -80%; inconclusive means no clear call, values can overlap the other calls
T cruzi growth-2 – inhibitors of T. cruzi proliferation. shares compounds with T cruzi growth-1. T. cruzi beta-gal in NIH3T3, GalScreen luminescence, 90 h. inhibition, % at 8.35 µM. actives 72% (n = 5,600). AID 651739;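 active means mean replicate inhibition above about 95% and at least 55% of replicates individually reaching it, limit read from the data; inconclusive means only one of the two criteria is met; inactive means neither criterion is met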
T cruzi growth-3 – Trypanosoma cruzi proliferation inhibition | AID 651740 | inhibition, % at 2.09 µM | actives 21% (n = 5,600) | shares compounds with T cruzi growth-1 | T. cruzi beta-gal in NIH3T3, GalScreen luminescence, 90 h;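 active means mean inhibition above about 95%, with at least 55% of replicates also reaching it, limit read from the data; inconclusive means meets just one of the two conditions; inactive means meets neither condition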;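 further: plate controls were neutral control median for no effect and positive control median for full effect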
3T3 cytotox – NIH/3T3 (mouse) viability loss | NIH/3T3 viability, CellTiter-Glo ATP luminescence, 90 h | cytotoxicity (signal decrease), % at 8.35 µM | actives 14% (n = 5,600) | shares compounds with T cruzi growth-1;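 active means mean signal decrease across replicates above about 35% based on untreated-well scatter, with enough replicates individually passing, limit read from the data; inconclusive means no rule stated though some were filed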;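 further: 0% = median of neutral control wells and 100% = median of positive control wells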
NIH3T3 tox 2 – cytotoxicity in mouse NIH/3T3 fibroblasts. inhibition, % at 24.9 µM. NIH/3T3 viability, CellTiter-Glo ATP luminescence, 90 h. shares compounds with T cruzi growth-1. actives 56% (n = 5,600);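 active means mean loss of cell viability signal at or above a set limit, and enough replicates individually reaching it; inconclusive means meets only the mean limit or only the replicate share; inactive means meets neither condition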;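 further: 0% = median of neutral control wells and 100% = median of positive control wells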
* hit, by the source's call; ? = inconclusive; . = no result shown; ! = a repeat was not active.

SMILES	T cruzi growth-1	C diff growth	Pf Dd2 inh	T cruzi growth-2	T cruzi growth-3	3T3 cytotox	NIH3T3 tox 2
COc1ccccc1CNC(=O)C[C@@H]1CC[C@@H]2[C@H](COC[C@H](O)CN2Cc2ccccc2)O1	.	9.6	-19.2	.	.	.	.
C[C@H](CO)N1C[C@H](C)[C@H](CN(C)Cc2ccc(Cl)c(Cl)c2)Oc2c(NS(=O)(=O)c3cn(C)cn3)cccc2C1=O	45.0	-2.4	3.7	.	.	.	.
CC(=O)N(C)C[C@H]1Oc2cc(C#Cc3ccc(F)cc3)ccc2S(=O)(=O)N([C@@H](C)CO)C[C@@H]1C	89.5	-3.7	-18.1	.	.	.	.
O=C(CN1CCOCC1)N1CCCCN2[C@@H](CO)[C@H](c3ccc(C#Cc4ccccc4F)cc3)[C@@H]2C1	107.4*	30.1	-17.5	111.9*	80.0	41.9*	102.4*
O=C(C1CCCC1)N1CCCCN2[C@H](C1)[C@@H](c1ccc(-c3cccc(F)c3)cc1)[C@@H]2CO	92.6	33.6	21.5	.	.	.	.
COc1ccc(NC(=O)Nc2ccc3c(c2)C(=O)N([C@@H](C)CO)C[C@H](C)[C@@H](CN(C)S(=O)(=O)c2ccc(F)cc2)OCCCC[C@H](C)O3)cc1	41.4	4.3	-76.3	.	.	.	.
C[C@@H]1CN([C@@H](C)CO)C(=O)c2cccc(NC(=O)c3ccc(-c4nccs4)cc3)c2O[C@@H]1CN(C)C(=O)Nc1ccc(C(F)(F)F)cc1	?	.	-69.6	107.6*	90.6	25.7	98.3*
C[C@@H]1CN([C@H](C)CO)C(=O)c2cc(C#Cc3ccccc3F)cnc2O[C@H]1CN(C)S(C)(=O)=O	64.1	.	-29.2	.	.	.	.
COCC(=O)N1CCC2(CC1)CN(Cc1cc(F)ccc1F)[C@@H](CO)c1c2c2ccc(OC)cc2n1C	.	2.5	-68.0	.	.	.	.
CN1C(=O)c2cc(NC(=O)C3CC3)ccc2OC[C@H]2O[C@H](CC(=O)NC3CCC3)CC[C@@H]21	-21.1	-4.0	-68.7	.	.	.	.
CN(C)C(=O)c1cccc(-c2ccc3c(c2)[C@H]2[C@H](CCN2C(=O)C2CCOCC2)[C@@H](CO)N3)c1	?	0.7	7.0	98.6*	31.5	-39.3	-8.9
O=C(N[C@@H]1CC[C@H](CCn2cc(C3(O)CCCC3)nn2)O[C@H]1CO)C1CC1	.	-3.1	20.8	.	.	.	.
C[C@@H]1CCCCO[C@@H](CN(C)Cc2ccc(C(=O)O)cc2)[C@H](C)CN([C@H](C)CO)C(=O)c2cc(NC(=O)Nc3ccc(C(F)(F)F)cc3)ccc2O1	42.5	-4.6	23.0	.	.	.	.
CN(C)C(=O)c1ccc(-c2ccc3c(c2)[C@@H]2[C@@H](CCN2C(=O)c2ccccc2F)[C@H](CO)N3)cc1	43.0	15.2	-4.0	.	.	.	.
COc1ccc(S(=O)(=O)Nc2ccc3c(c2)C(=O)N([C@@H](C)CO)C[C@@H](C)[C@H](CN(C)CC2CCCCC2)OCCCC[C@@H](C)O3)cc1	60.3	-4.3	-61.7	.	.	.	.
N#Cc1ccc(-c2ccc3c(c2)[C@H]2[C@H](CCN2C(=O)C2CC2)[C@@H](CO)N3)cc1	104.7*	-4.6	16.3	?	69.5	-1.9	31.7*
C[C@H]1CN([C@@H](C)CO)C(=O)c2cc(NS(=O)(=O)c3ccc(F)cc3)ccc2O[C@@H]1CN(C)Cc1ccc(C(F)(F)F)cc1	54.8	-2.5	8.2	.	.	.	.
CC(C)(O)C#Cc1ccc([C@H]2[C@H](CO)N3CCCCN(C(=O)c4ccncc4)C[C@@H]23)cc1	31.2	-1.9	39.7	.	.	.	.
O=C(C[C@@H]1CC[C@@H]2[C@H](COC[C@@H](O)CN2C(=O)Nc2ccc(Cl)c(Cl)c2)O1)NCc1ccncc1	127.2*	-96.3*!	-7.9	74.1	-7.6	4.0	?
C[C@@H]1CN([C@@H](C)CO)C(=O)c2cc(NS(=O)(=O)c3ccc(F)cc3)ccc2O[C@@H](C)CCCCO[C@H]1CN(C)S(=O)(=O)c1ccc(F)cc1	112.6*	-3.4	-46.6	106.8*	56.0	5.5	-1.2
Cc1ccc(S(=O)(=O)N(C)C[C@H]2OCCCC[C@H](C)Oc3ccc(NS(=O)(=O)c4ccc(F)cc4)cc3C(=O)N([C@H](C)CO)C[C@@H]2C)cc1	102.8	-2.0	-49.3	.	.	.	.
C[C@@H]1CCCCO[C@H](CN(C)S(C)(=O)=O)[C@@H](C)CN([C@H](C)CO)C(=O)c2cc(N(C)C)ccc2O1	29.9	-1.6	6.1	.	.	.	.
COc1cccc(NC(=O)N(C)C[C@H]2Oc3cc(-c4ccccc4F)ccc3S(=O)(=O)N([C@H](C)CO)C[C@H]2C)c1	96.4*	7.2	-48.4	110.4*	73.6	15.6	22.1
C[C@@H]1CCCCO[C@H](CN(C)S(=O)(=O)c2cccs2)[C@@H](C)CN([C@H](C)CO)C(=O)c2cc(NC(=O)Nc3cccc4ccccc34)ccc2O1	16.4	-0.7	-7.0	.	.	.	.
C[C@@H]1CN([C@H](C)CO)C(=O)c2ccccc2-c2ccccc2CO[C@@H]1CN(C)Cc1ccccc1	45.0	.	-15.5	.	.	.	.
SMILES	T cruzi growth-1	C diff growth	Pf Dd2 inh	T cruzi growth-2	T cruzi growth-3	3T3 cytotox	NIH3T3 tox 2
OC[C@@H]1[C@@H](c2ccc(-c3ccccc3F)cc2)[C@@H]2CN(Cc3cccnc3)CCCCN12	85.5	4.0	-13.3	.	.	.	.
C[C@@H]1CN([C@@H](C)CO)C(=O)c2cc(NC(=O)Nc3cccc4ccccc34)ccc2O[C@@H](C)CCCCO[C@H]1CN(C)Cc1ccc(C(F)(F)F)cc1	?	18.8	-51.6	108.6*	117.3*	29.3	11.0
CC(C)C#Cc1ccc2c(c1)O[C@@H](CN(C)CC1CCOCC1)[C@H](C)CN([C@@H](C)CO)S2(=O)=O	86.3	-4.1	-51.7	.	.	.	.
C[C@H]1CCCCO[C@H](CN(C)C(=O)c2ccncc2)[C@@H](C)CN([C@@H](C)CO)C(=O)c2cc(NC(=O)c3ccccc3)ccc2O1	99.6*	-6.2	-6.9	51.1	10.5	-3.8	-7.9
O=C([C@H]1[C@H](CO)[C@H]2Cn3c(ccc(-c4ccccc4)c3=O)[C@H]2N1CCC(F)(F)F)N1CCOCC1	15.8	0.0	7.1	.	.	.	.
CN1[C@@H]2c3ccc(C4=CCCCC4)c(=O)n3C[C@@H]2[C@@H](CO)[C@@H]1C(=O)NCc1ccccc1	102.7*	-1.6	-8.9	96.4*	30.0	10.1	7.4
C[C@@H]1CN([C@H](C)CO)C(=O)Cc2cc(NC(=O)CCCCCC(=O)Nc3ccccc3N)ccc2O[C@H]1CN(C)S(=O)(=O)c1cccs1	5.9	-16.6	-40.2	.	.	.	.
CO[C@@H](CN(C)S(=O)(=O)c1ccc(Cl)cc1)[C@@H](C)CN(Cc1ccccc1Cl)[C@H](C)CO	?	.	-51.6	100.5*	-13.0	13.3	99.2*
C[C@H]1CN([C@@H](C)CO)S(=O)(=O)c2ccc(-c3cccc(F)c3)cc2O[C@H]1CN(C)S(=O)(=O)c1ccc(F)cc1	118.3*	6.8	-54.4	99.2*	107.6*	25.9	52.2*
O=C(C[C@@H]1CC[C@H]2[C@@H](COC[C@@H](O)CN2C(=O)c2ccccc2F)O1)NCc1ccc(Cl)c(Cl)c1	3.2	7.1	-16.1	.	.	.	.
